Measurements: PubChem BioAssay (NCATS)
Several values for one entry are separate records, joined by “and”; a condition that tells them apart may be missing. Equal entries are not always repeated. Inconclusive results are not listed. Activity calls are given as the source filed them. Unless noted, calls follow the shape of the dose curve; as a rule, active = well fitted curve in the direction sought with a large enough effect; inconclusive = small, poorly fitted or top-dose-only effect, or another doubt; inactive = no such curve, though single readings can be large; an effect the other way counts as inactive or inconclusive.

Experiments:
[1] = Cell Viability - Hek293 (AID 427;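 active = compounds whose dose-response curve shows a full or clear partial loss of cell viability, called from curve shape rather than a numeric limit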;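 also: potency is read from the fitted curve at half-maximal effect; cells exposed to compound for 40 hours at 37 °C before reading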); conditions: qHTS
Method in brief: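 AC50 values derive from Hill-modelled concentration-response of ATP-based luminescence, normalized between DMSO-only and 100 uM tamoxifen controls. Cells were exposed in complete culture medium for 40 hr at 37 °C before detection.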

[2] = Cell Viability - MRC5 (AID 434; calls by dose curve;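 also: potency is read from the fitted curve at half-maximal effect; potency reflects cytotoxicity seen as loss of intracellular ATP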); conditions: MRC5 lung fibroblast viability, qHTS
Method in brief: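 MRC5 normal human lung fibroblasts, 1500 cells/well, exposed to compound for 40 hr at 37 C. Cellular ATP was read by CellTiter-Glo luminescence; data normalized to DMSO and 100 uM tamoxifen, with AC50 from Hill fits.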

[3] = target: Mitogen-activated protein kinase 10 (Mus musculus) (UniProt Q61831); assay: JNK3 AlphaScreen Assay (AID 530; active = well fitted curve in either direction with a large enough effect, not every such curve was filed as active;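 also: kinase came from lysate of stimulated human HepG2 cells; signal reports phosphorylation of biotinylated GST-cJun 1-79 at Ser73 with 10 µM ATP; % is scaled to controls: 0 for no effect and ±100 for the full control effect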); conditions: JNK3 lysate, c-Jun phosphorylation; series mostly up to 57.1 µM
Method in brief: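 Pre-activated (IL-1β/TNFα) JNK3 in HepG2 lysates phosphorylates biotin-GST-cJun(1-79), 10 uM ATP; anti-phospho-cJun(Ser73) AlphaScreen read at room temperature, pH 7.6 Tris buffer. Compounds pre-incubated 15 min as titrations.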

[4] = Cellular Toxicity (caspase-3) HepG2 (AID 654); conditions: HepG2 caspase-3 activation, luminescence, 0% = DMSO only, 100% = tamoxifen; series mostly up to 92.2 µM;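 also: cells exposed to compound for 16 hours before reading; 0% = DMSO alone and 100% = caspase signal from 100 µM tamoxifen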
Method in brief: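 HepG2 cells (1500/well) were treated 16 h at 37 °C in complete medium, then caspase 3/7 activity was read by Caspase-Glo luminescence. Data were normalized to DMSO and 100 uM tamoxifen; AC50 came from Hill-equation fits of qHTS concentration-response.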

[5] = MultiTox-Fluor Cytotoxicity Assay - LYMP1-001 - Live Cells (AID 947); conditions: LYMP1-001 lymphoblastoid cells, live-cell protease fluorescence viability; series mostly up to 92.2 µM;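 also: 0% = DMSO only and full inhibition = tetraoctylammonium bromide control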
[6] = MultiTox-Fluor Cytotoxicity Assay - LYMP1-002 - Dead Cells (AID 960); conditions: LYMP1-002 lymphoblastoid cells, dead-cell protease fluorescence; series mostly up to 46.1 µM; also: nearly all actives have a fitted effect of over 60% in size; also: potency is read from the fitted curve at half-maximal effect
Method in brief: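 Human lymphoblastoid LYMP1-002 cells, 2500/well, treated 16 h at 37 C; dead-cell protease cleavage of bis-AAF-R110 read by fluorescence (485/520); normalized to DMSO and 15 uM tetraoctylammonium bromide; AC50 from Hill fit.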

[7] = Cell Viability - LYMP2-004 (AID 966); conditions: LYMP2-004 lymphoblastoid cell viability, qHTS; series mostly up to 92.2 µM;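 also: plate controls were DMSO only for no effect and tetraoctylammonium bromide control for full effect; nearly all actives have a fitted effect of over 65% in size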
Method in brief: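 Lymphoblastoid LYMP2-004 cells, 2500 per well, were preincubated for 5 hr and then treated with compound for 24 h at 37 C in complete medium. Viability was read as cellular ATP by CellTiter-Glo luminescence, and AC50 values were taken from Hill fits to concentration-response data.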

[8] = Cell Viability - LYMP2-005 (AID 967); conditions: LYMP2-005 lymphoblastoid cell viability; series mostly up to 92.2 µM;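 also: plate controls were DMSO only for no effect and 92 µM tetraoctylammonium bromide control for full effect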
Method in brief: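 Acute cytotoxicity is scored as a concentration-dependent drop in intracellular ATP in human lymphoblastoid LYMP2-005 cells after 24 h compound treatment. ATP is quantified by luciferase luminescence, and AC50 is derived by Hill-equation modelling.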

[9] = Cell Viability - LYMP2-025 (AID 976); conditions: LYMP2-025 lymphoblastoid cell viability; series mostly up to 92.2 µM;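 also: plate controls were DMSO only for no effect and tetraoctylammonium bromide control for full effect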
Method in brief: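 Human lymphoblastoid LYMP2-025 cells, 2500/well, exposed 24 h at 37 C in complete medium in 1536-well qHTS. Viability as cellular ATP by CellTiter-Glo luminescence; AC50 from Hill fits of concentration-response data.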

[10] = Cell Viability - LYMP2-016 (AID 984); conditions: LYMP2-016 lymphoblastoid cell viability, qHTS; series mostly up to 92.2 µM; also: % is scaled to controls: 0 for no effect and ±100 for the full control effect; nearly all actives have a fitted effect of over 55% in size
Method in brief: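 Cells were seeded at 2500 per well and rested 5 hr before a 24 hr compound exposure at 37 C. Viability was then gauged as cellular ATP by luciferase luminescence, with AC50 values fitted to the Hill equation.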

[11] = Cell Viability - LYMP2-018 (AID 985); conditions: LYMP2-018 lymphoblastoid cells, viability (qHTS); series mostly up to 92.2 µM;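 also: plate controls were DMSO only for no effect and tetraoctylammonium bromide at 92 µM for full effect; nearly all actives have a fitted effect of over 50% in size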
Method in brief: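 Human lymphoblastoid LYMP2-018 cells, 2500/well, settled 5 hr at 37 C then exposed to compound 24 hr at 37 C; intracellular ATP measured by CellTiter-Glo luminescence. AC50 from Hill-equation concentration-response fits.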

[12] = Cell Viability - LYMP2-022 (AID 987); conditions: LYMP2-022 lymphoblastoid cell viability; series mostly up to 92.2 µM;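 also: 0% = DMSO alone and full effect = tetraoctylammonium bromide at 92 µM; nearly all actives have a fitted effect of over 55% in size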
Method in brief: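 LYMP2-022 lymphoblastoid cells (2500/well, complete medium) were treated with compounds for 24 hours at 37 C; intracellular ATP was then read by CellTiter-Glo luminescence after 30 min at room temperature. AC50 values were derived from Hill-equation fits.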

[13] = Cell Viability - LYMP2-024 (AID 988); conditions: LYMP2-024 lymphoblastoid cell viability; series mostly up to 92.2 µM;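 also: plate controls were DMSO only for no effect and 92 µM tetraoctylammonium bromide for full effect; nearly all actives have a fitted effect of over 60% in size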
Method in brief: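 Human lymphoblastoid LYMP2-024 cells (2500/well) rested 5 hr, then treated with compound for 24 hr at 37 C in complete medium. Viability was measured as intracellular ATP by CellTiter-Glo luminescence. AC50 values came from Hill-equation fits.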

[14] = Cell Viability - LYMP1-002 - Assay at 24 hr (AID 993); conditions: LYMP1-002 lymphoblastoid cells viability; series mostly up to 92.2 µM; also: % is scaled to controls: 0 for no effect and ±100 for the full control effect
Method in brief: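 Human lymphoblastoid LYMP1-002 cells (2500/well) treated 24 h at 37 °C; viability as intracellular ATP by CellTiter-Glo luminescence. Tetraoctylammonium bromide as positive control; AC50 from Hill-equation fits of qHTS concentration-response.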

[15] = target: Peroxisome proliferator-activated receptor gamma (Homo sapiens) (UniProt P37231); assay: qHTS assay for small molecule agonists of peroxisome proliferator-activated receptor gamma signaling (AID 588536; active = well fitted curve in the direction sought with a large enough effect in the signal ratio, with a control signal flat, not every such curve was filed as active; the % refers to the signal ratio;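 also: 0% = DMSO basal wells and 100% = rosiglitazone at 2 µM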); conditions: HEK293 PPARg-UAS-bla, beta-lactamase ratio, 16 h, percent of rosiglitazone response, DMSO as zero; series mostly up to 76.7 µM
Method in brief: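 HEK293 UAS-bla reporter line, 1% charcoal/dextran FBS; titration, 16 h, 37 C; CCF4 loading 2 h RT; fluorescence 460/530 nm. Normalized to rosiglitazone 2 uM = 100%, DMSO = 0%.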

[16] = qHTS assay for small molecule agonists of retinoid X receptor alpha signaling (AID 588544); conditions: HEK293T RXRa-UAS-bla, beta-lactamase reporter, 18 h; 530 nm emission
[17] = target: Thyroid hormone receptor beta (Homo sapiens) (UniProt P10828); assay: qHTS assay for small molecule agonists of thyroid hormone receptor beta signaling (AID 588545; calls by dose curve;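 also: 0% = DMSO only and 100% = 10 nM T3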); conditions: TR-UAS-bla GripTite HEK 293, beta-lactamase ratio, agonist mode, 18 h; series mostly up to 76.7 µM
Method in brief: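 TR-UAS-bla GripTite HEK 293 cells (2500/well, medium with 2% charcoal/dextran FBS) were treated in agonist mode for 18 h at 37 C, titrated. Beta-lactamase was read by CCF4 ratio after 2 h; normalized to 10 nM T3 (100%) and DMSO, Hill-fitted for EC50 and efficacy.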

[18] = qHTS assay for small molecule antagonists of retinoid X receptor alpha signaling (AID 588546); conditions: HEK293T RXRa-UAS-bla, beta-lactamase ratio, antagonist mode; measured here: W530 green channel, cytotoxicity proxy;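 also: cells stimulated with 9-cis-retinoic acid as agonist; % is scaled to controls: 0 for no effect and ±100 for the full control effect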
Method in brief: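 Beta-lactamase reporter inhibition, read as CCF4 fluorescence ratio (ex 405, em 460/530 nm) after 2 h at RT. HEK293T UAS-bla cells, 2500/well, were stimulated with 9-cis-RA at 500 or 100 nM final alongside test compound for 18 h at 37 C.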

[19] = target: Thyroid hormone receptor beta (Homo sapiens) (UniProt P10828); assay: qHTS assay for small molecule antagonists of thyroid hormone receptor beta signaling (AID 588547; active = well fitted inhibition curve with a large enough effect in the signal ratio, with a control signal flat, not every such curve was filed as active; the % refers to the signal ratio;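 also: cells stimulated with 0.4 nM T3 agonist during compound exposure; % is scaled to controls: 0 for no effect and ±100 for the full control effect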); conditions: TR-UAS-bla HEK293, beta-lactamase ratio, antagonist mode, 18 h
Method in brief: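 TR-UAS-bla GripTite HEK293 cells in 2% charcoal/dextran FBS medium; compounds 0.59 nM to 92 uM with T3 at 0.4nM final, 18 h at 37 C. Beta-lactamase read by CCF4 fluorescence (460/530 nm); Hill fits gave IC50 and efficacy.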

[20] = target: Tumor necrosis factor (Homo sapiens) (UniProt P01375); assay: qHTS assay to identify small molecules that stimulate Tumor Necrosis Factor-alpha (TNF-alpha) secretion (AID 651757; active = well fitted curve in the direction sought with a large enough effect in the signal ratio; the % refers to the signal ratio; also: 0% is about no effect); conditions: Human cells, HTRF 665/615 ratio; series mostly up to 92.2 µM
Method in brief: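 THP-1 cells (3000/well) exposed to compounds 17 hrs at 37 C. Secreted TNF-alpha detected by HTRF with cryptate- and XL665-labeled anti-TNF-alpha antibodies after 3 hr at room temperature.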

Thyroid hormone receptor beta (Homo sapiens), sequence (P10828 whole entry, looked up): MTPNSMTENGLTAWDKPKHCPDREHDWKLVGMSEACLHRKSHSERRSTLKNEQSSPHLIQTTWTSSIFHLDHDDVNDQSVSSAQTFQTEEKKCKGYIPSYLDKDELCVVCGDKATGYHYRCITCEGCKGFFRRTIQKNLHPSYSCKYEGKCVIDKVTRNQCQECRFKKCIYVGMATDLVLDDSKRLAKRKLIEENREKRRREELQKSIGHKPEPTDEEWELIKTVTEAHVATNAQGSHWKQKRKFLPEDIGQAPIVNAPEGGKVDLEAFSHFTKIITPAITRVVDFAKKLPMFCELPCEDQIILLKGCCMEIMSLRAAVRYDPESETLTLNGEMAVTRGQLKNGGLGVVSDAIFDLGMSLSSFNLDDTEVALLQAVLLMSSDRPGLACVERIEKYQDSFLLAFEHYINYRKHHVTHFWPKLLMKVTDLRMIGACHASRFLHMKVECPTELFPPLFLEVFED
Peroxisome proliferator-activated receptor gamma (Homo sapiens), sequence (P37231 whole entry, looked up): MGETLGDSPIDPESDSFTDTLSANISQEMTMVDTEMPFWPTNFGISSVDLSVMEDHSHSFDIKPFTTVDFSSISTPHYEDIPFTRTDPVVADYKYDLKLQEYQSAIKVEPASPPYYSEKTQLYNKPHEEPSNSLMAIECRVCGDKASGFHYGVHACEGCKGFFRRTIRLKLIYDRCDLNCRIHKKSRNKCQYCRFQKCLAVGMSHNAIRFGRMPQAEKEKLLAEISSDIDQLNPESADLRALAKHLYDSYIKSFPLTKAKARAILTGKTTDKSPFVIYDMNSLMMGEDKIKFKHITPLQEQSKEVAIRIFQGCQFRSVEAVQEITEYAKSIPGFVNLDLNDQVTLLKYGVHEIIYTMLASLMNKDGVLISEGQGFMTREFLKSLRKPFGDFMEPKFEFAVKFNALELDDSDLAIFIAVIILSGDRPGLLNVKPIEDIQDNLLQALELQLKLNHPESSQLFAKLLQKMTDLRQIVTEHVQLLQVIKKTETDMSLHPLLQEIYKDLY
Tumor necrosis factor (Homo sapiens), sequence (P01375 whole entry, looked up): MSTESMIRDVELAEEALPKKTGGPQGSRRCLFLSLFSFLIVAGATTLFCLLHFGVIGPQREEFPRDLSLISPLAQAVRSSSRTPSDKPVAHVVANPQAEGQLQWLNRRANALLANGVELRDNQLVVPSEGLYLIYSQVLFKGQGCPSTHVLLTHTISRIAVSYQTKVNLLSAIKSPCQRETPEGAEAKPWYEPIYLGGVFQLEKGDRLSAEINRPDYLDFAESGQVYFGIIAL

CC(C)(C)c1ccccc1O
-15.4% and -14.5%: max response [18]
-1.25% and -13.7%: max response [16]
inactive: Potency [1] > 92 µM | Potency [2] > 92 µM | Potency [3] | outcome [4] | outcome [5] | Potency [6] | Potency [7] | Potency [8] | Potency [9] | Potency [10] | Potency [11] | Potency [12] | Potency [13] | Potency [14] | outcome [15] | Potency [17] | activity change % (negative = inhibition) [19] 3.5% and 10.7% | outcome [20]

CC(C)(Cl)[N+](=O)[O-]
-8.14%: max response [18]
inactive: Potency [1] > 92 µM | Potency [2] > 92 µM | Potency [3] | outcome [4] | outcome [5] | Potency [6] | Potency [7] | Potency [8] | Potency [9] | Potency [10] | Potency [11] | Potency [12] | Potency [13] | Potency [14] | outcome [15] | Potency [17] | activity change % (negative = inhibition) [19] 9.2% | outcome [20]
-3.38%: max response [16]

COc1ccccc1N
-8.71%: max response [16]
inactive: Potency [1] > 92 µM | Potency [2] > 92 µM | Potency [3] | outcome [4] | outcome [5] | Potency [6] | Potency [7] | Potency [9] | Potency [10] | Potency [11] | Potency [12] | Potency [13] | Potency [14] | outcome [15] | Potency [17] | outcome [20]

Oc1cccc(Cl)c1Cl
-10%: max response [16]
inactive: Potency [1] > 92 µM | Potency [2] > 92 µM | Potency [3] | outcome [4] | outcome [5] | Potency [6] | Potency [7] | Potency [8] | Potency [9] | Potency [10] | Potency [11] | Potency [12] | Potency [13] | Potency [14] | outcome [15] | Potency [17] | activity change % (negative = inhibition) [19] 9.41% | outcome [20]
-4.72%: max response [18]

CCN(N=O)C(N)=O
inactive: Potency [1] > 92 µM | Potency [2] > 92 µM | Potency [3] | outcome [5] | Potency [6] | Potency [7] | Potency [8] | Potency [9] | Potency [10] | Potency [11] | Potency [12] | Potency [13] | outcome [15] | Potency [17] | activity change % (negative = inhibition) [19] 18.5% | outcome [20]
-12%: max response [16]
-10.6%: max response [18]

COP(=S)(OC)SCn1nnc2ccccc2c1=O
inactive: Potency [3] | outcome [4] | outcome [5] | Potency [6] | Potency [8] | Potency [9] | Potency [10] | Potency [11] | Potency [12] | Potency [13] | Potency [14] | outcome [15] | Potency [17] | activity change % (negative = inhibition) [19] 7.85% | outcome [20]

Cc1cc(C)cc(OP(=O)(Oc2cc(C)cc(C)c2)Oc2cc(C)cc(C)c2)c1
-11.1%: max response [16]
17.8%: max response [18]
active: Potency [6] 31.6 µM
inactive: Potency [1] > 92 µM | Potency [2] > 92 µM | outcome [4] | outcome [5] | Potency [7] | Potency [8] | Potency [9] | Potency [11] | Potency [12] | Potency [13] | Potency [14] | Potency [17] | activity change % (negative = inhibition) [19] 2.87% | outcome [20]
